HCMV antiviral – blocks human cytomegalovirus replication; HFF cells, HCMV-luciferase reporter, 72 h; active compounds read low; 410,000 tested, 4.5% active; activity change, negative = inhibition, % at 57.5 µM; in the data active means activity change below about -60%; inconclusive means no clear call, values can overlap the other calls; inactive means above about -39%
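Inhibition of viral replication was scored as loss of reporter luminescence in HFFs infected with HCMV-luciferase (MOI 1 PFU/cell) for 72 h; compounds tested at 2 doses, normalized to buffer and Salinomycin controls.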
Pf growth 96h – P. falciparum growth inhibition at 96 hours; P. falciparum luciferase reporter growth, 96 h; Potency, µM (titrated, usually from 28.7 µM), hits mostly inhibitors; 320,000 tested, 6.9% active
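Two-generation exposure (96 h) targets delayed-death phenotype. Reporter parasites carrying integrated firefly luciferase, in red cells at 2% hematocrit and 0.05% parasitemia final, kept at 37 C, 5% CO2; luminescence loss indicates inhibition.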
Pf growth 48h – inhibits P. falciparum growth in the first generation, 48 h; P. falciparum luciferase growth in erythrocytes, 48 h; Potency, µM (titrated, usually from 28.7 µM), usual class: inhibitors; 310,000 tested, 5.9% active; AID 504832
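Parasite viability was followed by luminescence of a genomically integrated firefly luciferase. Cultures held 0.1% parasitemia at 2% hematocrit (final), incubated under 5% CO2 at 37 C.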
Sm TGR block – blocks Schistosoma mansoni thioredoxin glutathione reductase; Q962Y6; purified TGR, DTNB reduction, TNB absorbance 405 nm; Potency, µM (titrated, usually from 114 µM), usual class: inhibitors; 360,000 tested, 3% active; further: nearly all actives have a fitted effect of over 60% in size
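Kinetic colorimetric format: TGR-catalysed, NADPH-driven DTNB reduction monitored via TNB absorbance. Enzyme dispensed at 20 nM; compound exposure 15 min at room temperature before reaction start.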
FBPA Giardia inh – inhibitors of Giardia lamblia fructose-1,6-bisphosphate aldolase; 290,000 tested, 0.71% active; Potency, µM (highest dose often 59.6 µM), hits mostly inhibitors; A8B2U2; AID 2451; purified Giardia FBPA; further: nearly all actives have a fitted effect of over 55% in size
Target sequence (A8B2U2 whole entry, looked up): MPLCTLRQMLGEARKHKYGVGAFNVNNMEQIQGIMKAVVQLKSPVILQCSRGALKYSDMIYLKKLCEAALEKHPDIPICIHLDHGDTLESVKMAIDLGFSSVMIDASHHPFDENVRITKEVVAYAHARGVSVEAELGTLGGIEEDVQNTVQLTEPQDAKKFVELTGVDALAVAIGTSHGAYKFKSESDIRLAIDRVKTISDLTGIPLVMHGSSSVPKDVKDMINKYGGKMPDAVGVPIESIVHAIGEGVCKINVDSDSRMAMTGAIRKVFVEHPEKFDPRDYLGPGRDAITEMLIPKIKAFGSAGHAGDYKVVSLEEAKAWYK
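Giardia FBPA (40 nM reagent) was preincubated 10 min at RT with compound (up to 57.5 uM final), then substrate plus GAPDH/TPI/NAD/arsenate coupling system with diaphorase/resazurin was added; resorufin fluorescence (525/598 nm) was read after 20 min.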
A number is an active result; i = inactive; ? = inconclusive; nt = no result given; + = active, no number; [ ] = remark or other dose. Hits are enriched below; roughly 14% of the tested compounds scored in any of these assays. Unless noted, the call rests on the fitted dose curve; in most records, active means well fitted curve in the direction sought with a large enough effect; inconclusive means small, poorly fitted or top-dose-only effect, or another doubt; inactive means no such curve, though single readings can be large; an effect the other way counts as inactive or inconclusive.

SMILES	HCMV antiviral	Pf growth 96h	Pf growth 48h	Sm TGR block	FBPA Giardia inh
Cc1ccc(C)c(SCC(=O)N(C)C2CCS(=O)(=O)C2)c1 (centres undefined)	i	nt	nt	nt	nt
C[C@@H]1CN([C@H](C)CO)C(=O)CCCn2nncc2CO[C@H]1CN(C)Cc1ccccc1	i	nt	nt	nt	nt
O=C(Nc1cccc(S(=O)(=O)NC2=NCCCCC2)c1)c1ccc(Cl)cc1	-68	?	i	i	nt
COc1ccc(NC(=O)c2sccc2SCc2cccc(C(F)(F)F)c2)cc1	i	?	?	i	i
CC(C)Nc1nc(-c2ccccc2)nc(-n2ccnc2)n1	i	i	2.3µM	i	i
CCC1=C2CC[C@H]3C(=O)N(CC(=O)OC)C(=O)[C@H]3[C@H]2[C@@]2(Cc3ccccc3)C(=NCCc3c[nH]c4ccccc34)OC(=O)N2C1=O	nt	nt	nt	nt	i
COc1ccc(N(CC(=O)NCCC2=CCCCC2)S(=O)(=O)c2ccccc2F)cc1	?	10.4µM	?	i	i
CCOc1ccc(NC(=O)n2ncc3c(C)cccc32)cc1	i	i	i	i	i
Cc1c(C(=O)OCC(=O)N(C)Cc2ccc(Cl)cc2)oc2ccccc12	i	i	i	i	nt
COc1ccc(-c2n[nH]c(=S)n2-c2cc(OC)ccc2OC)cc1	i	?	i	i	i
Cc1nn(Cc2ccccc2)c(C)c1NC(=O)CSc1nc2c(c(C(F)(F)F)n1)CCc1ccccc1-2	i	8.28µM	5.22µM	i	i
CCN(C(=O)c1cc2c(s1)-c1ccccc1OC2)c1cc(Cl)ccc1OC	i	nt	nt	i	nt
Cc1nn(-c2ccccc2)c(Cl)c1/C=N/NC(N)=O	i	i	i	i	i
COc1ccc2[nH]c(=O)c(CN(CCCN(C)C)C(=O)Nc3ccc(F)cc3)cc2c1	i	i	13.1µM	i	i
Cc1cccc(-n2cc(CN3CCN(Cc4nccn4C)CC3)c(-c3cccc(F)c3)n2)c1	i	i	3.29µM	i	i
Cc1cc(-c2ccc(C)c(S(=O)(=O)Nc3cccc(C)n3)c2)on1	?	nt	nt	i	nt
O=C(CNC(=S)N(Cc1ccccc1)Cc1ccccc1F)NCCc1ccc(Cl)cc1	i	?	12µM	i	i
Cc1cc2nc(-c3cccc(Br)c3)c(CC3CCCCC3)n2c(C)c1Br	i	nt	nt	nt	nt
CCC(NC(=O)CN1CCN(C(=O)c2cccs2)CC1)c1ccc(C)cc1 (centres undefined)	i	i	i	i	nt
COCCN1C(=O)N(c2cccc(OC)c2)C(=O)C1CC(=O)Nc1ccccc1 (centres undefined)	i	nt	nt	i	nt
Cc1ccc(/C(=N\O)c2oc3c(C)c4oc(=O)cc(C)c4cc3c2C)cc1	i	9.28µM	?	i	i
COc1ccc(-c2oc3ccccc3c2C(=O)Oc2ccccc2)cc1	i	?	i	i	i
Nc1ccn([C@@H]2CC[C@H](CO)O2)c(=O)n1	nt	nt	nt	nt	i
O=C(CCS(=O)(=O)c1ccc(Br)cc1)NCCc1ccccc1	i	i	i	50µM	i
O=C(c1ccc2oc(CCc3ccccc3)nc2c1)N1CC[C@H](O)C1	i	7.4µM	i	i	nt
SMILES	HCMV antiviral	Pf growth 96h	Pf growth 48h	Sm TGR block	FBPA Giardia inh
COc1cc(C2C(C(=O)Nc3ccc(C)cc3C)=C(C)Nc3nc4ccccc4n32)cc(OC)c1OC (centres undefined)	i	nt	nt	i	nt
COc1ccc(CCNC(=O)/C=C/c2ccco2)cc1	i	i	i	10µM	i
COc1ccc(S(=O)(=O)NCC2CCCN(Cc3ccc(C)o3)C2)cc1 (centres undefined)	i	i	i	35µM	i
Cc1ccc(CCNC(=O)c2cc3cc(S(=O)(=O)N4CCCCC4)ccc3n2C)cc1	i	nt	nt	i	nt
CC1(c2ccccc2)NC(=O)N(CC(=O)Nc2nnc(C3CC3)s2)C1=O (centres undefined)	i	i	i	i	i
CCOC(=O)N1CCN(c2nc(SC)nc3sc4c(c23)CC(C)(C)OC4)CC1	i	nt	3.7µM	i	i
CCOC(=O)c1c(CC(C)C)csc1NC(=O)COC(=O)C1=NNC(=O)CC1	i	?	i	i	nt
CN(C(=O)C1CCCO1)c1nnc(-c2cnccn2)s1 (centres undefined)	i	3.3µM	i	i	i
COc1ccccc1-c1nn2c(C3COc4ccccc4O3)nnc2s1 (centres undefined)	i	3.7µM	i	i	i
O=c1nc(/C=C/c2cc([N+](=O)[O-])ccc2Cl)cc(C(F)(F)F)[nH]1	-68.4	i	nt	?	i
Cc1c(C(=O)N2CCN(S(=O)(=O)c3ccccc3F)CC2)oc2c(Cl)cccc12	i	12µM	10µM	i	nt
Cc1cccc(N(CC(=O)NC(C)C)C(=O)CCC(=O)Nc2nccs2)c1	i	?	9.28µM	i	i
Cc1ccc(C)n1-c1sc2c(c1C(=O)O)CCCC2	i	?	i	i	i
CCc1ccc(NC(=O)C2CCN(S(=O)(=O)c3ccc4[nH]c5c(c4c3)CCCCC5)CC2)cc1	+	nt	nt	i	nt
Cc1ccc(S(=O)(=O)ON2C(=O)c3cccc4cccc(c34)C2=O)cc1	i	i	i	i	i
O=C(O)C1CCCN1C(=O)c1cccc(Cl)c1 (centres undefined)	i	nt	nt	nt	nt
CCCCN(CC)CCNC(=O)c1cc2c(=O)[nH]c3ccc(C)cc3c2s1	-65	i	8.3µM	i	i
Cc1cc(C(=O)CSc2nnc(N)s2)c(C)n1CCc1ccc(Cl)cc1	i	?	i	i	i
COc1ccc(C)cc1NC(=O)c1cc2c(=O)n3ccccc3nc2n1C	?	i	i	i	i
COc1cccc(CN(C)C(=O)c2cccc(S(=O)(=O)N3CCN(c4ccc(F)cc4)CC3)c2)c1OC	-80	?	10µM	i	nt
CS(=O)(=O)c1nc(-c2ccccc2)cc(-c2ccccc2)c1C#N	nt	1.65µM	?	i	i
CCN(c1ccccc1)S(=O)(=O)c1ccc(OC)c(NC(=O)c2ccc(=O)[nH]c2)c1	i	nt	nt	nt	nt
CSc1nc(SC(C)C(=O)O)c2c3c(sc2n1)COC(C)(C)C3 (centres undefined)	i	i	i	i	i
NC1=NC(S)C2N=CN=C2N1 (centres undefined)	nt	7.57µM	?	nt	nt
CSc1ccc(CN2CCC(C)(Oc3ccc(C(C)=O)cc3)C2)cc1 (centres undefined)	i	nt	nt	nt	nt
SMILES	HCMV antiviral	Pf growth 96h	Pf growth 48h	Sm TGR block	FBPA Giardia inh
Cc1cccc(CN2CCN(C(=O)CCl)CC2)c1	i	0.0738µM	1.17µM	35.5µM	i
CCc1c(C(C)=O)oc2ccc3c(C)cc(=O)oc3c12	?	?	?	i	i
CS(=O)(=O)N1CCN(c2ccnc3cc(Cl)ccc23)CC1	i	?	i[5.75 µM]	i	i
c1ccc2c(c1)Nc1cc3ccccc3cc1O2	i	nt	nt	nt	nt
CN1CCN(c2ncc3nc(-c4cccc(C#N)c4)c(=O)n(CCC#N)c3n2)CC1	nt	nt	nt	nt	i
CC1CCN(C(=O)CSc2nc3ccccc3nc2Cc2ccccc2)CC1	i	nt	nt	i	nt
CCOC(=O)N1CCN(Cc2cc(=O)oc3cc4c(cc23)CCC4)CC1	i	4.65µM	?	?	i

High-throughput results deposited in PubChem by National Center for Advancing Translational Sciences (NCATS).
